From PubChem BioAssay AID2391 (Southern Research Specialized Biocontainment Screening …, 2010)
Out of some 310,000 compounds screened, about 410 (0.13%) were called active. Another 2% or so got no clear call; they are omitted. The rule behind the calls is not given here. The list is a sample of the results. Entries with a potency or affinity are not part of this list.

Test: inhibition of RSV-induced cytopathic effect – HEp-2 cells, primary 10 µM value included (AID 2391)
Settings: at 10 µM, active compounds read high

CPE inhibition, inactive:
Cc1ccc(O)c(NC(=S)NC(=O)c2ccc(-c3ccc(Cl)cc3)o2)c1 -0.16%
Cc1ccc(O)c(NC(=S)NC(=O)CC(C)C)c1 0.23%
CC(C)(C)c1ccc(C2C(C(=O)c3ccco3)=C(O)C(=O)N2CC2CCCO2)cc1 (stereo not drawn) 8.05%
O=C(CCCn1c(=O)c2sccc2n(CC(=O)NCc2ccco2)c1=O)NCc1ccco1 -0.82%
Cc1ccccc1Cn1c(=O)n(CCCC(=O)NCc2ccco2)c(=O)c2sccc21 3.02%
Cc1cccc2nc(Cn3c(=O)n(CCC(=O)NCc4ccco4)c(=O)c4sccc43)cc(=O)n12 10.2%
O=C(CCn1c(=O)c2ccccc2n(Cc2cc(=O)n3ccccc3n2)c1=O)NCc1ccco1 64%
O=C(C1=C[C@@H](c2coc3ccccc3c2=O)C[C@@H](OCc2ccc(CO)cc2)O1)N1CCN(Cc2ccc3c(c2)OCO3)CC1 4.77%
COC(=O)c1cc(S(=O)(=O)NCCc2cccc(C)c2)cn1C 0.96%
COc1ccccc1CNC(=O)Cc1csc(NC(=O)Nc2ccccc2OC)n1 7.68%
CC(C)(C)c1csc(NC(=O)Nc2ccccc2)n1 17.7%
O=C(CCCCCNC(=O)N1CCn2c1nc1ccccc12)N[C@@H](Cc1ccccc1)C(=O)O 0.73%
Cc1ccc2c(Cl)cc(Cl)c(OCC(=O)Nc3ccc(C)c(S(=O)(=O)N(C)C)c3)c2n1 1.79%
CCN1CCN(c2nc3c(C)cccn3c(=O)c2/C=C(\C#N)C(=O)NC)CC1 2.17%
Cc1cccn2c(=O)c(/C=C(\C#N)C(=O)NCc3ccco3)c(N3CCOCC3)nc12 1.08%
CNC(=O)/C(C#N)=C/c1c(N2CCN(c3ccccc3)CC2)nc2c(C)cccn2c1=O 14.9%
Cc1cccn2c(=O)c(/C=C(\C#N)C(=O)NCc3ccco3)c(N3CCC(C(N)=O)CC3)nc12 2.25%
COC(=O)[C@H](CCSC)NC(=O)NCCc1ccccc1F 0.16%
CC1CCN(Cc2c(C(=O)N/N=C/c3ccc(OC(C)C)cc3)nnn2-c2nonc2N)CC1 3%
COc1ccc(C2C3=C(CC(C)(C)CC3=O)N(C)C3=C2C(=O)CC(C)(C)C3)cc1OC 4.11%
COC(=O)C1=C(N)Oc2cc(C)n(CCCn3ccnc3)c(=O)c2C1c1cccc(Cl)c1 (stereo not drawn) 1.81%
CCOc1ccc(-c2cc(C(=O)N/N=C(\C)c3cccnc3)c3ccccc3n2)c(OCC)c1 0.9%
CCOc1ccc(-c2cc(C(=O)O)c3ccccc3n2)cc1 8.94%
COc1ccc(-c2cc(C(=O)N3CCCCC3)c3ccccc3n2)cc1 0.19%
O=C(N/N=C/c1ccc2c(c1)OCO2)c1cc(-c2ccccc2Cl)nc2ccccc12 4.7%
O=C(N/N=C/c1ccc2c(c1)OCO2)c1cc(-c2ccccc2)nc2ccccc12 1.93%
COc1ccc(-c2cc(C(=O)N3CCN(c4ncccn4)CC3)c3ccccc3n2)c(OC)c1 0.07%
COc1ccc(CN(C)CC(=O)Nc2ccccc2C(F)(F)F)c(OC)c1 0.3%
CCOC(=O)C1CCCN(C(=O)c2cccc(S(=O)(=O)N(C)c3ccc(C)cc3)c2)C1 (stereo not drawn) 0.68%
Cc1cccc(/C=N/NC(=O)c2cccc(NC(=O)c3ccccc3)c2)n1 1.75%
CC1(C)CC(=O)C=C(NNC(=O)c2ccc(N)cc2)C1 1.88%
O=C(CN(C(=O)c1csnn1)c1cccc2c1CCCC2)NCc1ccc(F)cc1 1.67%
CCOC(=O)c1c(CN2CCOCC2)oc2ccc(OC(C)=O)cc12 2.6%
COc1ccc(OCc2cc(C(=O)N3CCCC(CO)C3)no2)c2ccccc12 (stereo not drawn) 3.56%
CC1CC(C)(C)NC(=S)N1CC(=O)N1CCN(Cc2ccccc2)CC1 (stereo not drawn) -0.71%
Clc1ccc(OCc2nnc(-c3ccccc3Br)o2)cc1 11.5%
COc1ccc(-c2nc(CN3CCC(C(=O)N4CCc5ccccc54)CC3)c(C)o2)cc1OC 0.12%
O=C(O)CCC(=O)N1N=C(c2cccs2)CC1c1cn(-c2ccccc2)nc1-c1ccccc1 (stereo not drawn) 1.96%
COc1ccc(-c2nn(-c3ccccc3)cc2C2CC(c3cccs3)=NN2C(=O)CCCC(=O)O)cc1 (stereo not drawn) 6.41%
CCCCCCSc1cccc(-c2nc3ccc(Cl)cn3c2NCc2ccccc2)c1 -1.21%
O=C(CCSc1nnc2scc(-c3ccccc3)n12)Nc1nc(-c2ccccc2)ns1 9.19%
CCN(c1ccccc1)S(=O)(=O)c1cccc(C(=O)NCC(c2cccs2)N(C)C)c1 (stereo not drawn) -0.95%
CCOC(=O)C1=C(C)N=c2s/c(=C\c3ccc(OCC(=O)O)c(OC)c3)c(=O)n2C1c1ccc(OC)cc1 (stereo not drawn) 2.77%
CCOC(=O)C1=C(C)N=c2s/c(=C\c3ccc(OCC(=O)O)cc3)c(=O)n2C1c1ccc(Cl)cc1 (stereo not drawn) 18.1%
CC1CC(C)CN(S(=O)(=O)c2ccc(C(=O)OCC(=O)NCCN3C(=O)CSC3=O)cc2)C1 (stereo not drawn) 0.02%
Cc1nnc(SCC(=O)N(C2CCCCC2)C2CCS(=O)(=O)C2)n1N (stereo not drawn) -1.53%
O=C(CSc1nc2ccccc2o1)N1CCCC1 -0.37%
CCN1C(=O)N[C@@H](c2cccc(C(F)(F)F)c2)C(C(=O)OC)=C1C -0.08%
COC(=O)C1=C(C)N(Cc2ccco2)C(=O)N[C@@H]1c1ccc(Br)cc1 0.6%
COC(=O)C1=C(C)N(Cc2ccco2)C(=O)N[C@@H]1c1ccccc1 2.19%
COC(=O)C1=C(C)N(CC2CC2)C(=O)N[C@H]1c1ccc(Br)cc1 27%
COC(=O)C1=C(C)N(Cc2ccco2)C(=O)N[C@@H]1c1ccco1 0.83%
COC(=O)C1=C(C)N(Cc2ccco2)C(=O)N[C@@H]1c1cccc(C(F)(F)F)c1 4.06%
